# From PubChem BioAssay
# Active and inactive are the calls of the source.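 How the source made its calls: active means inhibition of the reporter signal at or above 50%; inactive means inhibition below 50%.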
# Assay: TLR3 IRF3 reporter activation blockers – cell-based, poly I:C stimulus, luciferase, 10K MLSCN set, primary screen (AID 602277)
# Settings: HEK293-TLR3 RL24 IRF3 luciferase reporter, at 10 µM, active compounds read high
row,SMILES,inhibition
1,CCOc1cccc(-c2nnc3n2N=C(c2cc(OC)ccc2OC)CS3)c1,56.7% (active)
2,COc1ccc2ccccc2c1CN1CCCC(CO)C1 (stereo unspecified),35.4% (inactive)
3,Cc1cc(NC(c2cccnc2)c2c(C)[nH]c3ccccc23)no1 (stereo unspecified),28.6% (inactive)
4,CC(NC(=O)c1ccc2c(c1)OCO2)C(c1cccs1)N1CCOCC1 (stereo unspecified),15.4% (inactive)
5,COCCn1nnnc1C(c1cc2ccc(OC)cc2[nH]c1=O)N1CCc2ccccc2C1 (stereo unspecified),37.8% (inactive)
6,O=C1c2ccccc2C(=O)N1CCN1CCCCC1,-2.11% (inactive)
7,COc1ccc(S(=O)(=O)Cc2ccc(C(=O)N3CCN(c4ccccc4)CC3)o2)cc1,26.1% (inactive)
8,Cc1ccccc1C(=O)NC1CCN(Cc2nnnn2Cc2ccccc2)CC1,19.8% (inactive)
9,O=C(O)Cn1cc(C(=O)c2ccco2)c2ccccc21,8.5% (inactive)
10,CCOc1ccc2oc(-c3ccccc3)c(C(=O)N3CCN(CCO)CC3)c2c1,34% (inactive)
11,O=C(NC1CCCCC1)N(Cc1ccc(F)cc1)Cc1nc2ccccc2c(=O)[nH]1,29% (inactive)
12,O=C(NC1CCCCCC1)C1CCCN(S(=O)(=O)c2cccs2)C1 (stereo unspecified),2.4% (inactive)
13,Cc1cc(C(=O)Nc2sc3c(c2C#N)CCCCC3)cs1,-119% (inactive)
14,CC(=O)Nc1ccc(S(=O)(=O)N(C2=NCC(C)S2)c2ccccc2)cc1 (stereo unspecified),11.1% (inactive)
15,CC(=O)N1CCN(S(=O)(=O)c2ccc(S(=O)(=O)NC3CC3)cc2)CC1,18% (inactive)
16,CN(C)S(=O)(=O)N1CCN(c2cccc(Cl)c2)CC1,20.7% (inactive)
